The panel holds about 83,000 compounds, 20% with a hit somewhere; the sample as a whole holds those more often.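 Negative percent growth values reflect cell death: -40 means 40% of the cells present at the start died, and -100 means all died.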 Values without a mark were called inactive. Calls of active or inactive are those of the source. Rule for the calls: active = growth percent below 10; inactive = the rest.

For 7 compounds, growth results are on record in PubChem BioAssay (NCI).

Some test systems named below: NCI-H23 lung; NCI-H226 lung; NCI-H322M lung; HOP-62 NSCLC; NCI-H460 lung; HOP-92 NSCLC; NCI-H522 lung; A549/ATCC NSCLC; 786-0 renal; COLO 205 colon; DU-145 prostate; K-562 leukemia; MALME-3M melanoma; MDA-MB-231 breast; RXF 393 renal; SF-268 CNS; SF-295 CNS; SF-539 CNS; UACC-257 melanoma; M14 melanoma.
Holding throughout (experiment): NCI-60 one-dose screen, 48 h (100 = growth as untreated, 0 = no growth, -100 = all killed)
Common to all, as to conditions: 10 µM unless noted

As for `Cc1ccc2c(n1)C(=O)C(Cl)=C(Nc1ccc(C(F)(F)F)cc1)C2=O`, the growth is 68.5% with NCI-H23 lung; 89.5% with NCI-H226 lung; 107% with NCI-H322M lung; 97.2% in the assay on HOP-62 NSCLC; 101% in the assay with NCI-H460 lung; 71.3% with HOP-92 NSCLC. Besides, the growth with NCI-H522 lung was -18.8% (active); with A549/ATCC NSCLC it was 102%; in the assay on 786-0 renal, 34%; in the assay on COLO 205 colon, 16.7%; in the assay with DU-145 prostate it was 105%; in the assay on K-562 leukemia it was 7.13% (active). For the same compound, the growth with MALME-3M melanoma was -49.6% (active); in the assay with MDA-MB-231 breast it was 76.4%; with RXF 393 renal, -15.7% (active); with SF-268 CNS, 97.7%; in the assay with SF-295 CNS it was 112%; in the assay on SF-539 CNS it was 101%. The growth with UACC-257 melanoma was 35.6%; in the assay on M14 melanoma, 28.6%.
Regarding `O=C(N/N=C\c1ccc(F)cc1)c1ccc2nc(-c3ccc(Br)cc3)[nH]c2c1`, the growth was 0.752% (active) with NCI-H23 lung; 32.9% in the assay on NCI-H226 lung; 68.1% with NCI-H322M lung; 25.1% in the assay with HOP-62 NSCLC; -64.4% (active) with NCI-H460 lung; 53.3% in the assay on HOP-92 NSCLC. The growth is 81% in the assay with NCI-H522 lung; -3.93% (active) in the assay on A549/ATCC NSCLC; -32% (active) in the assay on 786-0 renal; 19.2% with COLO 205 colon; -22.1% (active) in the assay with DU-145 prostate; 19.9% with K-562 leukemia. The growth in the assay with MALME-3M melanoma was -49.9% (active); with MDA-MB-231 breast, 60.6%; in the assay on RXF 393 renal, -12.3% (active); with SF-268 CNS it was 44.8%; with SF-295 CNS it was 39.4%; in the assay with SF-539 CNS, 10.9%. Further, the growth with UACC-257 melanoma was 74.5%; in the assay with M14 melanoma, 18.8%.
`COC(=O)CCSC1=C(C)C(=O)c2ccccc2C1=O`: the growth was 71.3% in the assay with NCI-H23 lung; 86.7% in the assay with NCI-H226 lung; 99% with NCI-H322M lung; 107% in the assay with HOP-62 NSCLC; 101% in the assay on NCI-H460 lung; 88.6% in the assay on HOP-92 NSCLC. Further, the growth in the assay with NCI-H522 lung was 62.4%; in the assay with A549/ATCC NSCLC, 106%; with 786-0 renal it was 103%; in the assay on COLO 205 colon it was 120%; in the assay on DU-145 prostate, 111%; in the assay with K-562 leukemia it was 38.4%. Further, the growth was 104% in the assay on MALME-3M melanoma; 75.6% with MDA-MB-231 breast; 87.3% in the assay with RXF 393 renal; 97.4% in the assay on SF-268 CNS; 102% with SF-295 CNS; 78.6% in the assay on SF-539 CNS. The growth in the assay on UACC-257 melanoma was 106%; in the assay on M14 melanoma it was 107%.
For `COc1ccccc1N1CCN(C2=C(Cl)C(=O)c3ncccc3C2=O)CC1`, the growth with NCI-H23 lung is 56.3%; with NCI-H226 lung, 91%; in the assay with NCI-H322M lung, 92.4%; in the assay with HOP-62 NSCLC, 93.4%; with NCI-H460 lung it was 75%; in the assay on HOP-92 NSCLC, 135%. In addition, the growth with NCI-H522 lung is 9.14% (active); in the assay with A549/ATCC NSCLC it was 112%; in the assay with 786-0 renal it was 107%; in the assay on COLO 205 colon it was 106%; with DU-145 prostate, 48%; with K-562 leukemia it was 9.05% (active). The growth was 58.8% with MALME-3M melanoma; 86.4% with MDA-MB-231 breast; 71% in the assay with RXF 393 renal; 87.6% in the assay with SF-268 CNS; 107% with SF-295 CNS; 95% with SF-539 CNS. In addition, the growth in the assay on UACC-257 melanoma is 95%; in the assay with M14 melanoma, 88.1%.
As to `C(=N\Nc1nc(N/N=C/c2ccc3c(c2)OCO3)nc(N2CCCCC2)n1)/c1ccc2c(c1)OCO2`, the growth in the assay on NCI-H23 lung is 101%; in the assay on NCI-H226 lung it was 101%; in the assay on NCI-H322M lung, 98.5%; in the assay on HOP-62 NSCLC, 123%; in the assay on NCI-H460 lung, 90.6%; with HOP-92 NSCLC it was 96%. For the same compound, the growth with NCI-H522 lung was 91.9%; with A549/ATCC NSCLC it was 91.4%; with 786-0 renal it was 86.6%; in the assay with COLO 205 colon, 85.9%; in the assay on DU-145 prostate, 99.8%; in the assay on K-562 leukemia, 41.1%. Besides, the growth with MALME-3M melanoma was 120%; with MDA-MB-231 breast, 90.7%; in the assay with RXF 393 renal, 79.7%; in the assay with SF-268 CNS, 100%; with SF-295 CNS it was 77.8%; with SF-539 CNS it was 87.6%. For the same compound, the growth was 108% with UACC-257 melanoma and 97.3% in the assay with M14 melanoma.
As for `Cc1[nH]c(C(=O)Nc2ccccc2OCc2cccc(C(=O)NC3CCNC3)c2)c(Cl)c1Cl` (stereo not given), the growth in the assay on NCI-H23 lung was 8.19% (active); in the assay with NCI-H226 lung, 87.2%; in the assay with NCI-H322M lung, 70.2%; in the assay on HOP-62 NSCLC it was 6.22% (active); in the assay with NCI-H460 lung it was -62.9% (active); in the assay on HOP-92 NSCLC, 70.2%. Further, the growth with NCI-H522 lung is -0.407% (active); with A549/ATCC NSCLC, -51.2% (active); in the assay on 786-0 renal, -69.2% (active); in the assay with COLO 205 colon, -43.3% (active); with DU-145 prostate it was -84.8% (active); in the assay on K-562 leukemia, 0.128% (active). For the same compound, the growth is 74.2% in the assay on MALME-3M melanoma; -57.8% (active) in the assay with MDA-MB-231 breast; 78.8% in the assay on RXF 393 renal; 74.8% in the assay with SF-268 CNS; -85% (active) in the assay with SF-295 CNS; -75.6% (active) in the assay on SF-539 CNS. Moreover, the growth is 103% in the assay with UACC-257 melanoma and 24.1% in the assay with M14 melanoma.
As for `COc1ccc2[nH]cc(/C=N/Nc3ccnc4cc(Cl)ccc34)c2c1`, the growth in the assay with NCI-H23 lung was -91.8% (active); with NCI-H226 lung it was -78.7% (active); in the assay with NCI-H322M lung it was -100% (active); in the assay on HOP-62 NSCLC, -56.7% (active); in the assay with NCI-H460 lung it was -78.1% (active); in the assay with HOP-92 NSCLC it was -91.6% (active). The growth with NCI-H522 lung was -62.4% (active); in the assay on A549/ATCC NSCLC, -49.2% (active); in the assay with 786-0 renal, -92.3% (active); in the assay on COLO 205 colon, -56.7% (active); in the assay on DU-145 prostate it was -98.9% (active); in the assay on K-562 leukemia, -4.83% (active). The growth is -97.7% (active) with MALME-3M melanoma; -93.9% (active) in the assay with MDA-MB-231 breast; -100% (active) in the assay with RXF 393 renal; -60.7% (active) in the assay with SF-268 CNS; -100% (active) in the assay on SF-295 CNS; -100% (active) in the assay with SF-539 CNS. Moreover, the growth is -84.2% (active) with UACC-257 melanoma and -79.7% (active) in the assay on M14 melanoma.
